Experimental data published in PubChem BioAssay AID504734 (The Scripps Research Institute Molecular Screening Center, 2011).
In all, about 340,000 compounds went through this assay and about 730 (0.21%) were called active. This excerpt belongs to a sample that is enriched for actives. Values without a mark were called inactive.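 Rule for the calls: active = inhibition above the mean over all tested compounds plus 3 SD (cut at about 21% in these data); inactive = the rest.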

What follows are molecules tested against Toll-like receptor 9 (Homo sapiens) + Myeloid differentiation primary response protein MyD88 (Homo sapiens) (UniProt Q9NR96+Q99836) (assay: disruptors of TLR9 binding to MyD88 – cell-based, CHO, BLA complementation, fluorescence, primary screen (AID 504734;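 note: 0% = DMSO only wells and 100% = clavulanate BLA inhibitor control wells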)). Details: CHO BLA complementation TLR9-MyD88, CCF4 FRET ratio; at 4.98 µM; active compounds read high.
Toll-like receptor 9 (Homo sapiens) + Myeloid differentiation primary response protein MyD88 (Homo sapiens), sequence (Q99836 whole entry, looked up): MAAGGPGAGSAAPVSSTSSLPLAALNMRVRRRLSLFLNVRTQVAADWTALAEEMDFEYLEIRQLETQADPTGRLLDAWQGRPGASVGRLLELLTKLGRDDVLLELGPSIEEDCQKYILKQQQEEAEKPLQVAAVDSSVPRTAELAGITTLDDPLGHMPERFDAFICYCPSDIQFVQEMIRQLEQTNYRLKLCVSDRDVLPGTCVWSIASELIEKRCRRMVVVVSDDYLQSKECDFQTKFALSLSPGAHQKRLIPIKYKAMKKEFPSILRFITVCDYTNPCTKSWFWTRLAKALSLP
Toll-like receptor 9 (Homo sapiens) + Myeloid differentiation primary response protein MyD88 (Homo sapiens), sequence (Q9NR96 whole entry, looked up): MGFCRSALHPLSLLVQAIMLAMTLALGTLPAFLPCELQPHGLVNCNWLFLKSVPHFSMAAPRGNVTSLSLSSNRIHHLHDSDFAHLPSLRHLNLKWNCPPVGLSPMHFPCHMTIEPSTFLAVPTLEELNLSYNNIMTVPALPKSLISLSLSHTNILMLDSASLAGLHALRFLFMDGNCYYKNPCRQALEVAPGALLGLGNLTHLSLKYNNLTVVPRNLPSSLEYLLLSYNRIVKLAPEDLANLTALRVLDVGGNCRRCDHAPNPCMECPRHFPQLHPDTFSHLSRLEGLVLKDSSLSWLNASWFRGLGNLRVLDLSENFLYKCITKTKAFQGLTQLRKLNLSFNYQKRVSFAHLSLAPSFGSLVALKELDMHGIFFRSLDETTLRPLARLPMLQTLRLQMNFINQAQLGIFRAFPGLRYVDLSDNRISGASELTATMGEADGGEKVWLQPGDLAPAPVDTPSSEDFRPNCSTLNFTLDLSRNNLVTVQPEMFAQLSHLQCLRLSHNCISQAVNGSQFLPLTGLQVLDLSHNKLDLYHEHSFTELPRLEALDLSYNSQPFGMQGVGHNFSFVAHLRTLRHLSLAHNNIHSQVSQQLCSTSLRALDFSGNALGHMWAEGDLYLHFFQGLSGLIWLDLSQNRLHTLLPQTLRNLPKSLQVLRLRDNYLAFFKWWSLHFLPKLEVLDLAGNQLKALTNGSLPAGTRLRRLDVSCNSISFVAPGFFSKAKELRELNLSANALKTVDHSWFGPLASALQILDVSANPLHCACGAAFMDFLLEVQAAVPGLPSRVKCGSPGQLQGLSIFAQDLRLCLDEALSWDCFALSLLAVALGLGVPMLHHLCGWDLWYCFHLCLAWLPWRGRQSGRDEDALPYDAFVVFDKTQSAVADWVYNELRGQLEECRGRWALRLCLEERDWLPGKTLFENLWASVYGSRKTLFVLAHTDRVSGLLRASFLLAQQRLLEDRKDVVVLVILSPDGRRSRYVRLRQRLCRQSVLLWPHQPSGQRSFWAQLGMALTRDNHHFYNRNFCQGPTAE

SMILES	inhibition
COc1ccccc1C1CCN(c2ccc([N+](=O)[O-])cn2)CC1	-2.92%
O=C(CCN1CCN(C/C=C/c2ccccc2)CC1)Nc1ccccc1Cl	2.63%
C#CCN(C[C@H]1[C@H](OC(=O)NC2CCCC2)[C@H](OC(=O)NC2CCCC2)C[C@H]2C(=O)N(c3ccccc3)C(=O)[C@@H]12)S(=O)(=O)c1ccc(C)cc1	-5.56%
COc1cc(C=NC2CCCCC2)ccc1O	-10.8%
Cc1ccc(C(=O)NC(C)C(c2cccs2)N2CCOCC2)cc1C (stereo not drawn)	-1.7%
O=C(O)/C=C/c1ccc(S(=O)(=O)N2CCCCCC2)cc1	-16.4%
CC1CCCC(C)N1C(=O)COC(=O)c1ccccc1C(=O)c1ccccc1 (stereo not drawn)	-3.35%
C[C@H](CO)N1C[C@H](C)[C@@H](CN(C)C(=O)C2CCCCC2)OCc2cnnn2CCCC1=O	1.13%
CN(C)C(CNC(=O)c1cc(Br)c(Br)s1)c1ccco1 (stereo not drawn)	6.8%
Cc1cccc2cc3c(N)c(C(=O)N4CCCc5ccccc54)sc3nc12	32.5% (active)
C[C@H]1CN([C@@H](C)CO)C(=O)CCCn2cc(nn2)CO[C@@H]1CN(C)S(=O)(=O)c1cccs1	-3.23%
COc1ccc(/C=C2\SC(=S)N(CCC(=O)N3CCOCC3)C2=O)cc1OC	-12.7%
CCOC(=O)c1c(NC(=O)COC(=O)c2ccc(S(=O)(=O)C(F)F)cc2)sc(C(=O)N(C)C)c1C	-11.2%
CCOC(=O)N1CCN(Cc2nnc(-c3ccccc3Cl)o2)CC1	7.73%
COc1ccc(S(=O)(=O)N(C)C[C@H]2OCc3cnnn3CCCC(=O)N([C@H](C)CO)C[C@H]2C)cc1	-12.9%
CCc1ccccc1NC(=O)CN1CCN(C(=O)c2cc(C3CC3)nn2-c2ccccc2)CC1	-43.9%
CCN(CC(=O)Nc1ccc(NC(C)=O)cc1)C(=O)C1CC(=O)N(c2ccc3c(c2)OCCO3)C1 (stereo not drawn)	-3.12%
CCN(Cc1ccncc1)C(=S)Nc1ccccc1C	3.02%
COc1ccc(-c2cc(C(F)(F)F)nc(S(C)(=O)=O)n2)cc1OC	27.6% (active)
COc1ccc(-c2nn(-c3ccccc3)cc2C(=O)Nc2nccs2)cc1OC	7.8%
COc1ccc(C2CC(c3cccs3)=NN2c2nc(C)c(C(C)=O)s2)cc1OC (stereo not drawn)	-3.47%
Cc1cc(Nc2ccc(C)c(C)c2)n2ncnc2n1	-6.42%

SMILES	inhibition
CCN1CCCC1CNC(=O)c1ccc2c(c1)NC(=O)/C(=C\c1ccccc1F)S2 (stereo not drawn)	5.07%
CC(=O)N(C1=C(Cl)C(=O)c2ccccc2C1=O)c1ccc(C(=O)O)cc1	-8.51%
Cc1ccc(C(=O)OCC(=O)NC2CCCCCCC2)cc1C	-1.15%
COc1ccc(-c2cc(-c3ccc(N)cc3)nc(N)c2C#N)cc1OC	-1.14%
CCN(C(=O)Nc1cccc2ccccc12)c1ccccc1	-15.1%
O=C(O)C1CCCN1c1nc(Cl)ccc1[N+](=O)[O-] (stereo not drawn)	-12.8%
S=C(NN=Cc1ccccn1)Nc1ccccn1	10.2%
COc1ccc(-c2nc3cc(C)ccn3c2NC2CCCCC2)cc1SC1CCCCC1	-0.33%
Cc1ccccc1C#CC1=CC(=O)CC(C)(C)C1	4.4%
Nc1cc(C(=O)N2CCN(c3ccccc3Cl)CC2)ccc1N1CC2CC(C1)c1cccc(=O)n1C2 (stereo not drawn)	-8.79%
O=C1c2cccc3c([N+](=O)[O-])ccc(c23)C(=O)N1CC1CCCO1 (stereo not drawn)	56.9% (active)
CCOC(=O)C=Cc1ccc(C(=O)OCC)[nH]1	5.14%
C[C@@H]1CN([C@@H](C)CO)S(=O)(=O)c2ccc(-c3ccc(C(=O)N(C)C)cc3)cc2O[C@@H]1CN(C)Cc1ccccc1C(=O)O	-6.78%
Oc1ccc2ccc3cccc[n+]3c2c1	30.4% (active)
O=C1C(Cl)=C(Oc2ccccc2)C(=O)c2ccccc21	56.9% (active)
CCOc1cc(/C=N/NC(=O)c2c(C)nc3ccc(Cl)cn23)ccc1O	-2.46%
CN1CCN(c2ccncc2S(=O)(=O)N2CCCC2)CC1	3.95%
CCCCCCn1c(=O)n2n(c1=O)C[C@]1(OC(=O)NCc3ccc(OC)c(OC)c3)CN(S(=O)(=O)c3ccc(C)cc3)C[C@]1(O)C2	-2.87%
Cc1nc2cc(NC(=O)Nc3cccc(F)c3)ccc2n1C	4.9%
CNC(=S)N/N=C/c1ccc(OCc2ccccc2)c(Br)c1	29.9% (active)
CC1CN(Cc2ccccc2)C(=S)NC1=O (stereo not drawn)	-6.13%
O=C(C[C@H]1C[C@H]2c3cc(NS(=O)(=O)c4ccc(F)cc4)ccc3O[C@H]2[C@H](CO)O1)NCc1cc(F)ccc1F	-5.81%

SMILES	inhibition
Cc1ccc(S(=O)(=O)N2CCOCC2)cc1NC(=O)c1ccncc1	-10.3%
O=[N+]([O-])c1ccc(C(S(=O)(=O)Cc2ccccc2)S(=O)(=O)Cc2ccccc2)cc1	2.65%
Cc1ccc(CS(=O)(=O)c2ncc(Cl)c(C(=O)Nc3nnc(C)s3)n2)cc1	12.2%
Cc1cc2oc(=O)cc(CN3CCN(Cc4ccccc4)CC3)c2cc1C	-18.4%
Cc1ccc(C(=O)N2CCCc3ccccc32)c(Cl)c1	-5.91%
CCn1c(SCC(=O)N2CCCC2=O)nc2ccccc21	-8.17%
Cc1ccc(-c2ccc(CN3C(C(C)C)C(=O)N(Cc4cn(CCC5OCCCO5)nn4)CCS3(=O)=O)cc2)cc1 (stereo not drawn)	-5.52%
COc1cc(/C=C(\C#N)c2nc3c(s2)CC(C)CC3)ccc1O (stereo not drawn)	21.5% (active)
C[C@@H]1CN([C@@H](C)CO)C(=O)c2c(c3ccccc3n2C)-c2ccccc2CO[C@H]1CN(C)C(=O)C1CC1	-4%
COc1cccc(C=CC(=O)C=CC=Cc2ccccc2)c1	-5.47%
CCOC(=O)C(C(=O)c1ccccc1)C(c1ccccc1)c1nccc2ccccc12 (stereo not drawn)	-3.27%
CCOC(=O)c1cc(-c2sc(NC(=O)c3ccccc3)nc2C)n(CCO)n1	2.6%
CN1CCN(c2ccc(NC(=O)c3ccc4c(c3)[nH]c(=O)n4Cc3ccc(F)cc3)cc2)CC1	5.07%
CC1C(=O)N(Cc2cn(Cc3ccco3)nn2)CCS(=O)(=O)N1Cc1ccc(-c2cccc(CO)c2)cc1 (stereo not drawn)	-1.07%
CN1OC[C@@H]2CN(S(=O)(=O)c3cccc(C(F)(F)F)c3)[C@H](c3ccc(-c4cc5ccccc5o4)cc3)C[C@@H]21	-0.31%
O=C(Nc1ccccc1Cl)/C(Cl)=C(\Cl)S(=O)c1ccccc1 (stereo not drawn)	23.8% (active)
Cn1ncc([N+](=O)[O-])c1C(=O)Nc1cc(Cl)ccc1Cl	-11.5%
NC(=O)C1(Nc2ccccc2Cl)CCCC1	-10.1%
COc1ccccc1NC(=O)C(CC(=O)O)Cc1cc(C)cc(C)c1 (stereo not drawn)	1.3%
CN(c1ccccc1)S(=O)(=O)c1ccc(C(=O)NCc2cccnc2)cc1	7.85%
NC(=O)CSc1nnc(-c2cccc(S(=O)(=O)N3CCOCC3)c2)o1	10.4%
Cc1cc(C)cc(NC(=O)CCN2C(=O)c3ccccc3C2=O)c1	-4.31%

SMILES	inhibition
COc1ccccc1N1N=C(c2cccs2)CC1c1ccccc1 (stereo not drawn)	38.6% (active)
C[C@H]1CN([C@@H](C)CO)S(=O)(=O)c2ccc(Br)cc2O[C@H]1CN(C)C(=O)c1cnccn1	5.72%
CC(C)N=C1CCCC1C(=S)SSC(=S)C1CCCC1=NC(C)C (stereo not drawn)	6.42%
NS(=O)(=O)c1ccc(NC(=O)COC(=O)c2c3c(nc4ccccc24)/C(=C\c2ccc4c(c2)OCO4)CCC3)cc1	25.9% (active)
COc1cc(/C=C2\CCCc3c2nc2ccccc2c3C(=O)O)cc(Cl)c1O	-7.09%
COc1ccccc1C(=O)NC(=S)Nc1ccc(N2CCOCC2)cc1	-9.36%
CCOc1ccc(C2=CC(c3ccccc3)n3ncnc3N2)cc1 (stereo not drawn)	33.7% (active)
Cc1cc(C)c2c(=O)n3c(nc2c1)C(CC(C)C)NC(=O)c1cc2ccccc2cc1-3 (stereo not drawn)	9.57%
COc1ccc(CN2C[C@H]3CON(C)[C@H]3C[C@H]2c2ccc(-c3cccc(F)c3)cc2)cc1	4.13%
O=C(CSc1ncn[nH]1)Nc1nc2c(F)c(F)c(F)cc2s1	-0.11%
CCCc1cc(=O)oc2c(C)c(OCC(=O)Nc3ccccn3)ccc12	6.85%
CC1(C)CCc2nc(SCc3ccccc3)c(C#N)cc2C1	-6.7%
NC(=O)c1ccc(NC(=O)COC(=O)c2c3c(nc4ccccc24)/C(=C\c2ccc4c(c2)OCO4)CCC3)cc1	8.83%
COc1ccc(CCNC(=O)CN(c2ccccc2)S(=O)(=O)c2ccccc2)cc1	0.66%
Cc1cccc(CS(=O)(=O)c2ncc(Cl)c(C(=O)Nc3ccc(F)cc3)n2)c1	35.3% (active)
O=C(COC(=O)/C=C/c1ccc(Cl)cc1)NC1CCS(=O)(=O)C1 (stereo not drawn)	-13.5%
COc1ccccc1/C=C/C(=O)OCC(=O)NC1CCCCCC1	22.6% (active)
C[N+](C)(C)CCNC(=O)c1cc[n+](Cc2ccccc2)c(/C=N/O)c1	22.8% (active)
COc1cc2[nH]c(O)c(C=O)c2cc1OC	-8.58%
Cc1ccc2cccc([N+](=O)[O-])c2n1	4.24%
O=[N+]([O-])c1c(NCCO)cc(Sc2nc3ccccc3s2)c2nonc12	43.3% (active)
CC1(c2cccc(Br)c2)NC(=O)N(CC(=O)NCCC2=CCCCC2)C1=O (stereo not drawn)	3.69%
